Data published in PubChem BioAssay (NCATS).
Results filed as inconclusive are left out. Entries that show only a call come without a potency. The source made the active and inactive calls. The call rests on the fitted dose curve; in most records, active means well fitted inhibition curve with a large enough effect; inconclusive means small, poorly fitted or top-dose-only effect; inactive means no such curve, though single readings can be large or run the other way.

Biological target: Retinal dehydrogenase 2 (Homo sapiens) (UniProt O94788)
Assay: qHTS for Inhibitors of the Aldehyde Dehydrogenase Family (ALDH1A2) Confirmation screens (AID 2061314); further: nearly all actives have a fitted effect of over 65% in size; further: potency means the concentration at half of the fitted maximal effect
Conditions: ALDH1A2 enzyme inhibition qHTS confirmation; series mostly up to 45.9 µM

Structure (SMILES) | Potency
COc1ccc(-c2nc3ccccc3c(=O)n2Cc2ccco2)cc1COc1ccc(NC(C)=O)cc1 | 12.7 µM (active)
CN(C)CCCNc1ccc(NC(=O)c2cccs2)cn1 | 5.65 µM (active)
Nc1ccccc1OC1=NS(=O)(=O)c2ccccc21 | inactive
COc1ccc(C2=Nn3c(nnc3-c3ccccc3OC)SC2)cc1 | inactive
COc1ccc(C2Oc3ccccc3C(=O)N2Cc2ccccc2)cc1COc1ccc(NC(C)=O)cc1 (stereo not given) | 7.12 µM (active)
CCOc1ccc(CCNC(=O)c2cc3c(s2)CCC3)cc1OCC | 14.2 µM (active)
N#Cc1c(-c2ccc(Br)cc2)no[n+]1[O-] | 7.12 µM (active)
O=C(Nc1nc(-c2ccccc2)cs1)c1ccncc1NS(=O)(=O)c1ccc(Cl)cc1 | 10.1 µM (active)
Cc1ccc(N[S+](=O)([O-])c2cc3c(cc2Cl)NC(=O)CO3)cc1Br | 14.2 µM (active)
c1csc(CNc2ccc(N3CCOCC3)cc2)c1 | 22.5 µM (active)

Biological target: Retinaldehyde dehydrogenase 3 (Homo sapiens) (UniProt P47895)
Assay: qHTS for Inhibitors of the Aldehyde Dehydrogenase Family (ALDH1A3) Primary screen (AID 2061315)
Conditions: ALDH inhibition qHTS; series mostly up to 56 µM

Structure (SMILES) | Potency
CN(C)c1ccc(C(=O)NCC(=O)OC(C(=O)Nc2cc(C(F)(F)F)ccc2Cl)c2ccccc2)cc1 (stereo not given) | inactive
CN(C)[C@H]1CCN(c2cccc(Nc3nn4c(=O)c5ccccc5nc4s3)c2)C1 | inactive
C=C1[C@@H](OC(C)=O)CC[C@@]2(C)[C@@H](OC(C)=O)[C@H](OC(C)=O)C3=C(C)C[C@H](OC(=O)C(C)CC)[C@@H]([C@@H](OC(C)=O)[C@H]12)C3(C)C (stereo not given in full) | inactive
COc1ccc(-c2nc3ccccc3c(=O)n2Cc2ccco2)cc1COc1ccc(NC(C)=O)cc1 | inactive
O=c1[nH]c(CN2CCOCC2)nc2sc3c(c12)CCCC3 | inactive
CN(C)CCCNc1ccc(NC(=O)c2cccs2)cn1 | inactive
Nc1ccccc1OC1=NS(=O)(=O)c2ccccc21 | inactive
O=C(OCC#CCSc1nnc(-c2cccc3ccccc23)o1)c1ccncc1 | inactive
COc1ccc(C2=Nn3c(nnc3-c3ccccc3OC)SC2)cc1 | inactive
Nc1nccc(-c2c(-c3ccc(F)cc3)ncn2C2CCCCC2)n1 | inactive
c1nc(NCC2CC2)c2cc(-c3ccc4c(c3)OCO4)ccc2n1 | inactive
O=C([C@@H]1CCCN(c2ccc3[nH]c(C4(n5cc(Cl)cn5)CC4)nc3n2)C1)N1CCCC1 | inactive
NC(=O)C1CCN(c2nc(-c3cc4ccccc4o3)cs2)CC1 | inactive
Cc1ccc(OCCn2c3c(c4ccccc42)CN(C(=O)C2CCCCC2)CC3)cc1 | inactive
COc1ccc(C2Oc3ccccc3C(=O)N2Cc2ccccc2)cc1COc1ccc(NC(C)=O)cc1 (stereo not given) | inactive
Cc1ccc(CN(C)c2ncnc3ccc(-c4ccc(C#N)n4C)cc23)o1 | inactive
N#Cc1cnc(NS(=O)(=O)c2ccc(NC(=O)Cc3ccc(Cl)c(Cl)c3)cc2)s1 | inactive

Structure (SMILES) | Potency
NC(=O)C1CCN(c2nccc(-c3ccc4c(c3)OCCCO4)n2)CC1 | inactive
CCCCN1C(=O)c2ccccc2NC1c1ccc(OC)c(COc2ccc(NC(C)=O)cc2)c1 (stereo not given) | inactive
Cc1ccc2nc3sc(C(=O)N4CCCCC4)cc3cc2c1 | inactive
COc1ccc(C2Nc3ccccc3C(=O)N2Cc2ccc(-c3ccccc3)cc2)cc1COc1ccc(NC(C)=O)cc1 (stereo not given) | inactive
CCOc1ccc(CCNC(=O)c2cc3c(s2)CCC3)cc1OCC | inactive
CN1C(=O)Cc2cc([S+](=O)([O-])N3CCN([S+](=O)([O-])c4c(F)cccc4F)CC3)ccc21 | inactive
Cc1ccc(-c2cnn(CC(=O)NCCc3ccccc3)c(=O)c2)cc1 | inactive
Cc1ccc(NC(=O)CN2C(=O)N/C(=C\c3cccn3-c3ccc(C(=O)O)cc3)C2=O)cc1 | inactive
N#Cc1c(-c2ccc(Br)cc2)no[n+]1[O-] | inactive
O=C(Nc1nc(-c2ccccc2)cs1)c1ccncc1NS(=O)(=O)c1ccc(Cl)cc1 | inactive
Cc1ccc(N[S+](=O)([O-])c2cc3c(cc2Cl)NC(=O)CO3)cc1Br | inactive
Cc1ccc(S(=O)(=O)Nc2cc(C(F)(F)F)ccc2C(=O)Nc2nc(-c3ccccc3)cs2)cc1 | inactive
C/C(=C\c1cccc(C(F)(F)F)c1)C1Nc2cccc3cccc(c23)N1 | inactive
Cc1csc(CN(C)c2ncnc3ccc(-c4ccc5c(c4)OCO5)cc23)n1 | inactive
CC(=O)Nc1sc2c(c1-c1nc3ccccc3s1)CN(C(C)C)C2 | inactive
CC(C)(Nc1nc(-c2ccccc2C(F)(F)F)nc2ccccc12)c1ccc(-c2cccc(C(F)(F)F)c2)cc1 | inactive
CNC(=O)C1CCN(c2nc(-c3ccc(Br)cc3)cs2)CC1 | inactive

Biological target: Aldehyde dehydrogenase 1A1 (Homo sapiens) (UniProt P00352)
Assay: qHTS for Inhibitors of the Aldehyde Dehydrogenase Family (ALDH1A1) Confirmatory screens (AID 2061316); further: nearly all actives have a fitted effect of over 65% in size; further: potency means the concentration at half of the fitted maximal effect
Conditions: ALDH inhibition qHTS; series mostly up to 47.3 µM

Structure (SMILES) | Potency
CN(C)[C@H]1CCN(c2cccc(Nc3nn4c(=O)c5ccccc5nc4s3)c2)C1 | 5.04 µM (active)
C=C1[C@@H](OC(C)=O)CC[C@@]2(C)[C@@H](OC(C)=O)[C@H](OC(C)=O)C3=C(C)C[C@H](OC(=O)C(C)CC)[C@@H]([C@@H](OC(C)=O)[C@H]12)C3(C)C (stereo not given in full) | inactive
O=C1Nc2ccccc2/C1=C/c1cccc(C(=O)O)c1 | inactive
Cc1cc(-c2nnc3n2CCCCC3)c(C)n1-c1cccc2ccccc12 | 12.7 µM (active)
O=c1[nH]c(CN2CCOCC2)nc2sc3c(c12)CCCC3 | inactive
Nc1ccc(Nc2cc(O)c3ncccc3c2)cc1 | 14.2 µM (active)
O=C(OCC#CCSc1nnc(-c2cccc3ccccc23)o1)c1ccncc1 | inactive
O=C([C@@H]1CCCN(c2ccc3[nH]c(C4(n5cc(Cl)cn5)CC4)nc3n2)C1)N1CCCC1 | inactive
Cc1ccc(CN(C)c2ccc(N3CCN(C)CC3)cc2)cc1 | 2.01 µM (active)
NC(=O)C1CCN(c2nc(-c3cc4ccccc4o3)cs2)CC1 | 6.34 µM (active)
Cc1ccc(OCCn2c3c(c4ccccc42)CN(C(=O)C2CCCCC2)CC3)cc1 | 2.01 µM (active)
Cc1ccc(CN(C)c2ncnc3ccc(-c4ccc(C#N)n4C)cc23)o1 | 12.7 µM (active)
N#Cc1cnc(NS(=O)(=O)c2ccc(NC(=O)Cc3ccc(Cl)c(Cl)c3)cc2)s1 | inactive
NC(=O)C1CCN(c2nccc(-c3ccc4c(c3)OCCCO4)n2)CC1 | 11.3 µM (active)
N#Cc1cccnc1SC1=NS(=O)(=O)c2ccccc21 | 0.0712 µM (active)
Cc1csc(CN(C)c2ncnc3ccc(-c4ccc5c(c4)OCO5)cc23)n1 | 12.7 µM (active)
